Laboratory results reported in PubChem BioAssay AID504332 (National Center for Advancing Translational Sciences (NCATS), 2011).
“And” between values parts separate entries of the source, which are not always exact repeats. Identical values can stand only once. Hit rate of the full screen: of about 350,000 compounds, about 31,000 (8.9%) were called active. Inconclusive results (about 15%) are left out. The sample holds actives, similar compounds and a random draw of the others, so the mix is not that of the screen. Calls come from the whole dose curve; as a rule, active = well fitted inhibition curve with a large enough effect; inconclusive = small, poorly fitted or top-dose-only effect; inactive = no such curve, though single readings can be large or run the other way. Some compounds were tested as several samples or in several runs, with calls that do not always agree.

Biological target: Histone-lysine N-methyltransferase EHMT2 (Homo sapiens) (UniProt Q96KQ7)
Sequence (Q96KQ7 913-1193 limits assumed): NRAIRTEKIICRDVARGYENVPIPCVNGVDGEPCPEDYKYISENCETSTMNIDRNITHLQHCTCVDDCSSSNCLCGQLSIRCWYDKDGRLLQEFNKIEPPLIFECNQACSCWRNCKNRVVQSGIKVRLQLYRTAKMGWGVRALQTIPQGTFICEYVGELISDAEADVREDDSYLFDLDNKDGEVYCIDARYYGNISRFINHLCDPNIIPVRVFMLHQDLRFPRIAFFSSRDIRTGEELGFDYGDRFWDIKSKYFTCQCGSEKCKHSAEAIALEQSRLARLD
Test: qHTS Assay for Inhibitors of Histone Lysine Methyltransferase G9a; note: nearly all actives have a fitted effect of over 75% in size
Details: G9a H3K9 monomethylation, AlphaScreen, 2 h; series mostly up to 59 µM; activity, negative = inhibition: at the top concentration
In short: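 Quantitative HTS format: methyltransferase activity on a biotin-tagged H3K9 peptide is measured by AlphaScreen, using a rabbit anti-monomethyl-H3K9 antibody with streptavidin donor and anti-IgG acceptor beads. Final levels are 20 nM enzyme, 500 nM peptide, 20 uM SAM; 2 h RT.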
% is set by controls: 0 for no effect and ±100 for the full control effect; potency is the fitted concentration of half-maximal effect.

activity, negative = inhibition, inactive:
O=C(CSc1nnc(-c2ccc(NS(=O)(=O)c3ccccc3)cc2)o1)NCC1CCCO1 (configuration not stated) 4.29% [at 102 µM], CC(OC(=O)CNC(=O)c1cccc(F)c1)C(=O)NC1CCCCC1C (configuration not stated) 2.6% [at 102 µM], CCOc1ccccc1N1CCN(C(=S)Nc2ccc(S(N)(=O)=O)cc2)CC1 4.71%, Cc1nc2cc(NC(=O)Nc3cccc(F)c3)ccc2n1C 23.6% [at 12.7 µM], COc1ccccc1NC(=O)c1cc(C2CC2)nc2c1c(C)nn2-c1ccc(C)cc1 3.8%, COc1cc(C(=O)NNC(=O)CN2C(=O)NC3(CCCC3)C2=O)cc(OC)c1OC -2.65%, COc1cc(C(=O)OCc2ccc([N+](=O)[O-])cc2)cc(OC)c1OC 14.7% [at 102 µM], C=C(C)CNc1cc(S(=O)(=O)N2CCOCC2)ccc1Oc1ccccc1 21.5% [at 12.7 µM], COc1ccc(Cl)cc1NC(=O)CN(C)C(=O)c1ccc2n[nH]nc2c1 15.9% [at 12.7 µM], CC(C)n1ncc2c(C(=O)Nc3ccc(CC#N)cc3)cc(C3CC3)nc21 10% [at 2.33 µM], Cc1ccc(NC(=O)CCNC(=O)c2ccc([N+](=O)[O-])cc2)cc1S(=O)(=O)N1CCOCC1 -13.1% [at 12.7 µM], COc1ccccc1C(=O)NCCC(=O)NC(C)CCc1ccccc1 (configuration not stated) 3.84% [at 0.501 µM], CC(C)c1ccc(NC(=O)COC(=O)c2ccc(CN3CCCC3=O)cc2)cc1 -8.03% [at 12.7 µM], COc1ccc(OC)c(NC(=O)CCN2CCC(C)CC2)c1 -7.48%, CCOc1ccc(C(=O)c2cn(Cc3ccccc3OC)c3ccc(F)cc3c2=O)cc1 -24.1%, CN(Cc1cccs1)C(=O)CN1C(=O)c2ccccc2S1(=O)=O -6.03% [at 2.33 µM], CC1=C(C(=O)OCC(C)C)C(c2ccc(OCc3ccccc3)cc2)N2C(=O)CCSC2=N1 (configuration not stated) -28.6%, COC(=O)c1cnn(-c2ccc(C(=O)Nc3ccc(OC(F)(F)F)cc3)cc2)c1N 5.03%, CCCn1c(SCC(N)=O)nnc1C(C)C 13.7% [at 102 µM], CCOC(=O)c1cccc(NS(=O)(=O)c2cc(-c3cnc(C)o3)ccc2OC)c1 3.04%, CCCCCCn1nnc2sc(-c3ccccc3)cc2c1=O 51.4%, CCc1ccc2nc3sc(C(=O)Nc4nnc(CC)s4)c(N)c3cc2c1 -8.03% [at 12.7 µM], COc1cc(C(=O)NCc2ccncc2)cc(Br)c1OCc1ccccc1 1.4% [at 102 µM], COc1ccc(-c2cn3c(C)c(C(=O)Nc4cc(C)cc(C)c4)sc3n2)cc1 4.02%, CCc1ccc(-c2nn(-c3ccccc3C)cc2C(=O)N2CCN(C3CCS(=O)(=O)C3)CC2)cc1 (configuration not stated) 5.96% [at 12.7 µM], Cc1ccc(CNC(=O)CSc2c3c(nc4cc(Cl)ccc24)CCCC3)cc1 -3.31%, Cc1cc(C(=O)OCC(=O)Nc2ccccc2Cl)c(C)o1 -9.85% [at 12.7 µM], COc1ccc(OC)c(-n2c(=S)[nH]c3cc(C(=O)N4CCCCC4)ccc3c2=O)c1 -50% [at 102 µM], CN(CC(=O)NNC(=O)CNC(=O)c1ccccc1Cl)S(=O)(=O)c1ccc(Cl)cc1 4.73% [at 0.501 µM], O=C(Nc1ccc(F)cc1)c1ccc(S(=O)(=O)NCc2cccnc2)cc1 31.2% [at 102 µM], CC(C)[C@@H]1NC(=O)c2cc([N+](=O)[O-])cc(I)c2NCCC[C@@H](C(=O)NC(CC(=O)O)C(N)=O)NC(=O)[C@H](CO)NC1=O (some centres not stated) -1.59% [at 102 µM], COc1ccc(NC(=O)CCN2CCCC2)c(OC)c1 -43.1%, N#Cc1c(Cl)nc(-c2cccnc2)nc1-c1ccccc1 -10.7% [at 2.33 µM], CC1(C)CC(=O)C=C(c2cccc3c2Oc2ccccc2S3)C1 -4.23% [at 0.501 µM], COc1ccc(C)cc1NC(=O)CSc1nnc2ccc(-c3ccccn3)nn12 2.04% [at 0.501 µM], COc1ccc(/C=N/N=C2/C(=O)Nc3ccccc32)cc1O 16.7%, CCOC(=O)c1c(NC(=O)C2CC=CCC2C(=O)O)sc(C)c1CC (configuration not stated) -8.47% [at 102 µM], CCOc1ccccc1NC(=O)Cn1ncc2ccc([N+](=O)[O-])cc21 -50.6% [at 102 µM], Cc1ccc2c(=O)c(C(=O)c3ccc(F)cc3)cn(CC(=O)NC3CCCCC3)c2n1 -25.3%, CC1(C)CC(=O)C=C(c2ccc(Cl)c(C(F)(F)F)c2)C1 -9.47% [at 0.501 µM], Cc1cccc(NC(=O)Cc2ccc(Br)cc2)n1 12.1% [at 0.501 µM], O=C(Nc1ccccc1-c1ccccc1)c1ccccc1[N+](=O)[O-] 6.77% [at 102 µM], COc1ccc(NC(=O)c2sc3nc[nH]c(=O)c3c2C)cc1 8.43%, CCNC(=S)Nc1cccc(Cl)c1C 19.4%, CCOC(=O)c1cc(C(=O)Nc2ccc(S(=O)(=O)Nc3ccc(OC)cc3)cc2)nn1C 2.94% [at 102 µM], Cc1ccc2oc3c(c(=O)c2c1)C(c1ccc([N+](=O)[O-])cc1)N(CCCN1CCOCC1)C3=O (configuration not stated) -4.28%, O=S(=O)(NCCc1ccccn1)c1cc(Cl)cc(Cl)c1O 22.1% [at 2.33 µM], Cc1nc2c(-c3ccccc3)c(C)nn2c(C)c1CCC(=O)NCCc1ccccc1 5.72%, CC(C)(C)c1ccc(C(=O)N2CCC(c3nc(-c4ccc(S(=O)(=O)N5CCCC5)cc4)no3)CC2)cc1 -29%, COc1ccc(CCNC(=O)COC(=O)Cc2cccc(F)c2)cc1 5.11% [at 0.501 µM], O=C(Nc1cccnc1)c1cccc(S(=O)(=O)N2CCCC2)c1 35.8% [at 102 µM], COc1cc(C(=O)Nc2ccc(-n3c(C)nc4ccccc4c3=O)cc2)cc(OC)c1OC 2.32%, Cc1ccccc1OCCC(=O)OCC(=O)NCCc1ccc(S(N)(=O)=O)cc1 -2.83% [at 12.7 µM], Cn1cc(/C=C/c2nc3ccccc3c(=O)n2-c2cccc([N+](=O)[O-])c2)c2ccccc21 -7.57%, Cc1ccc(NC(=O)CN2C(=O)CC(C)Sc3ccccc32)c(C)c1 (configuration not stated) -3.84%, Cc1c(NC(=S)Nc2ccccc2)c(=O)n(-c2ccccc2)n1C 0.236%, O=C(CCc1cn(Cc2ccc(F)cc2)c2ccccc12)NC1CCCCC1 -29.5%, CC(NC(=O)c1ccccc1SCC(=O)N1CCCC1)c1ccccc1 (configuration not stated) -21.2% [at 102 µM], COc1ccc(C(=O)NCc2ccc(Cl)cc2)cc1S(=O)(=O)N1CCCC1 -2.17% [at 12.7 µM], O=C(/C=C(O)/C=C/c1ccc(O)cc1)/C=C/c1ccc(O)cc1 1.18% [at 0.501 µM], COc1ccc(/C=N/Nc2cc(N3CCOCC3)nc(C)n2)c(OC)c1 -10.8% [at 102 µM], CCOC(=O)c1c(NC(=O)CCC(=O)NCc2ccco2)sc2c1CCCC2 6.67%, Cc1cccc(-n2c(C)cc(/C=N\NC(=O)c3cccs3)c2C)c1 1.88%, COc1ccccc1N1CCN(C(=O)c2ccc(S(=O)(=O)N3CCCCC3)cc2)CC1 -28.9% [at 12.7 µM], CCOC(=O)c1c(NC(=O)c2ccc(S(=O)(=O)N3CCCC(C)C3)cc2)sc2c1CCN(C(C)C)C2 (configuration not stated) 8.5%, COc1ccc(CNC(=O)c2cc(C(=O)C3CC3)c[nH]2)cc1 36.9% [at 102 µM], COC(=O)c1sc(N2CCN(Cc3ccccc3)CC2)nc1N -23.6% [at 102 µM], O=C(Nc1ccc(Br)cc1)c1cc2nc(-c3ccccc3)cc(-c3ccccc3)n2n1 29.5%, CC(NC(=O)c1cc2c(=O)n3ccccc3nc2n(C(C)C)c1=N)c1ccccc1 (configuration not stated) 5.1%, COc1ccc(NS(=O)(=O)c2cccc(C(=O)NCCc3ccc(S(N)(=O)=O)cc3)c2)cc1 9.68% [at 12.7 µM], C=CCC1(C#N)C(=S)NC(C)=C(C(=O)OCC)C1c1ccccc1 (configuration not stated) 1.33% [at 102 µM], O=C(Nc1ccccc1[N+](=O)[O-])C1C(c2ccccc2)=C1c1ccccc1 24.3% [at 0.501 µM], Cc1c(C(=O)NCC(c2ccco2)N2CCCC2)oc2ccc(Cl)cc12 (configuration not stated) 0.391%

Potency, inactive and 14.1 µM (active):
CC1=C(C/C=C(\C)CCCC(C)CCCC(C)CCCC(C)C)C(=O)c2ccccc2C1=O (configuration not stated)

Potency, inactive:
Cc1ccc(CNC(=O)Cn2cnc(S(=O)(=O)N3CCCCC3)c2)o1

Potency, active:
CNC(=S)N/N=C/c1ccc(N2CCOCC2)s1 28.2 µM, O=C(/C=C/Sc1ncn[nH]1)c1ccc(Cl)cc1 39.8 µM, CCOC(CNC(=O)C(=O)NCC(c1ccco1)N1CCN(c2ccc(OC)cc2)CC1)OCC (configuration not stated) 79.4 µM, COc1ccc(C(C)=O)cc1COC(=O)Cn1cnc2ccccc2c1=O 50.1 µM, COc1ccc(CN2C(=O)C(C)S/C2=N/N=C/c2ccco2)cc1 (configuration not stated) 50.1 µM, S=c1[nH]c(-c2cccs2)cn1-c1ccccc1 2.51 µM, Cc1ccc2nc(N3C(=O)C(O)=C(C(=O)c4ccco4)C3c3cccc(O)c3)sc2c1 (configuration not stated) 31.6 µM, COc1cccc2sc(NNC(=O)c3nc4ccccc4s3)nc12 12.6 µM, CN(C)[C@@H]1C(=O)C(C(N)=O)=C(O)[C@@]2(O)C(=O)C3=C(O)c4c(O)ccc(Cl)c4[C@@H](O)[C@H]3C[C@@H]12 7.94 µM, CC(=O)c1ccc(OCCN2CCOCC2)cc1 25.1 µM, CCOc1ccc(C(=O)Nc2cc(Cl)ccc2-n2cncn2)cc1OC 15.8 µM, CC(NC(=O)Nc1ccc2c(c1)OCO2)c1ccncc1 (configuration not stated) 50.1 µM, COc1ccc(-c2noc(CCCC(=O)NC3CCCC3)n2)cc1OC 79.4 µM, Cc1ccc(CSCC2Nc3ccc(C(=O)N4CCN(c5ccc(F)cc5)CC4)cc3NC2=O)cc1 (configuration not stated) 2.24 µM, COc1cccc(OCCCN2CCCCCC2)c1 11.2 µM, Cc1csc(Nc2ccc(Cl)cc2)[n+]1-c1ccc(Cl)cc1 20 µM, O=C(CCCN=C1NS(=O)(=O)c2ccccc21)OCC(=O)c1ccc(F)c(F)c1 44.7 µM
